Results on 15 molecules are retold here after PubChem BioAssay (NCI).

Test systems include T-47D breast; BT-549 breast; MDA-MB-435 melanoma; SW-620 colon; MCF7 breast; HCT-116 colon; HCC-2998 colon; KM12 colon.
What all share (assay): NCI-60 one-dose screen, 48 h (100 = growth as untreated, 0 = no growth, -100 = all killed)
Holding throughout (details): 10 µM unless noted

SMILES strings stand for the structures. About 83,000 compounds went through this panel and 20% of them were active in at least one assay; those are over-represented in the sample as a whole.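 Method: cells in 96-well plates; compound added at one concentration; 48 h incubation; percent growth measured; values under 10 scored active.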 Values without a mark were called inactive. Calls of active or inactive are those of the source.

As to `O=[N+]([O-])c1ccc(O)cc1Br`, the growth is 96.8% with T-47D breast; 91.2% in the assay on BT-549 breast; 100% in the assay on MDA-MB-435 melanoma; 104% in the assay with SW-620 colon; 92.9% with MCF7 breast; 95.4% with HCT-116 colon. The growth in the assay with HCC-2998 colon was 103%; in the assay on KM12 colon, 101%.

For `Cc1sc2nc(NCCc3c[nH]c4ccc(Cl)cc34)[nH]c(=O)c2c1C`, the growth in the assay with T-47D breast was 44.9%; with BT-549 breast it was 74.2%; in the assay on MDA-MB-435 melanoma it was 39.7%; with SW-620 colon, 9.09% (active); in the assay with MCF7 breast it was 32.2%; with HCT-116 colon, 24.5%. Further, the figures for the growth in the assay on HCC-2998 colon and in the assay with KM12 colon were 21.5% and 1.89% (active), respectively.

On to `CSc1nc2ncc([N+](=O)[O-])c(=O)n2[nH]1`, for which the growth was 99.8% with T-47D breast; 104% in the assay on BT-549 breast; 100% in the assay on MDA-MB-435 melanoma; 101% in the assay on SW-620 colon; 96.5% with MCF7 breast; 105% with HCT-116 colon. The growth in the assay on HCC-2998 colon was 107%; in the assay on KM12 colon it was 103%.

Turning to `N#Cc1ccc(O)c(C2=NCC(c3cccc(Oc4ccccc4)c3)O2)c1` (stereo not given), the growth was -12.5% (active) in the assay with T-47D breast; 30.6% in the assay with BT-549 breast; 35.2% in the assay on MDA-MB-435 melanoma; 25.6% in the assay with SW-620 colon; 21.4% in the assay with MCF7 breast; 16.9% in the assay on HCT-116 colon. Besides, the growth in the assay on HCC-2998 colon is 43.7%; with KM12 colon, 21%.

In the case of `O=C(Nc1ccc(Oc2cccc(F)c2)c(Cl)c1)c1cccnc1`, the growth with T-47D breast was 33.5%; in the assay on BT-549 breast it was 48.6%; in the assay with MDA-MB-435 melanoma it was 1.64% (active); with SW-620 colon, 25.8%; with MCF7 breast, 19.6%; in the assay on HCT-116 colon, 33.7%. Also, the growth in the assay with HCC-2998 colon is 57.7%; in the assay with KM12 colon, 29.3%.

Consider `COC1=CC(c2ccc[nH]2)=N/C1=C\c1[nH]c(C)c(CC(=O)OCc2ccccc2)c1CCC(=O)OCc1ccccc1`, for which the growth was -3.22% (active) in the assay with T-47D breast; -31.6% (active) with BT-549 breast; -49.2% (active) in the assay on MDA-MB-435 melanoma; -30.9% (active) in the assay on SW-620 colon; 4.14% (active) in the assay on MCF7 breast; -68.9% (active) with HCT-116 colon. The values for the growth with HCC-2998 colon and with KM12 colon were -3.69% (active) and -38.9% (active), respectively.

For the molecule `CC1=NC2=Nn3c(c4cnn(-c5ccccc5)c4n/c3=N\N)NN2C(c2ccccc2)=C1`, the growth in the assay on T-47D breast was 94.1%; with BT-549 breast, 95.4%; in the assay on MDA-MB-435 melanoma it was 92.3%; with SW-620 colon it was 86.8%; in the assay with MCF7 breast, 87.8%; in the assay on HCT-116 colon it was 99.3%. Moreover, the results for the growth in the assay with HCC-2998 colon and with KM12 colon were 99.2% and 92.9%, respectively.

For `COc1cc2c(c(OC)c1OC)CCC(c1cccc(C(=O)Nc3cccc(Cl)c3)c1)O2` (stereo not given), the growth was 36.7% in the assay on T-47D breast; 67.5% in the assay with BT-549 breast; 82.1% in the assay with MDA-MB-435 melanoma; 99.2% in the assay with SW-620 colon; 73% in the assay on MCF7 breast; 74.2% with HCT-116 colon. Moreover, the figures for the growth with HCC-2998 colon and in the assay with KM12 colon were 91% and 96.3%, respectively.

As to `COc1ccc(-c2nn(-c3cccc(Cl)c3)cc2-c2cc(-c3ccc(Br)cc3)nc(N)n2)cc1`, the growth in the assay with T-47D breast is 66.2%; in the assay on BT-549 breast, 114%; with MDA-MB-435 melanoma, 99.6%; in the assay with SW-620 colon, 100%; in the assay on MCF7 breast, 57.4%; with HCT-116 colon, 91.5%. In addition, the growth in the assay on HCC-2998 colon was 104%; in the assay on KM12 colon, 93.4%.

With `C=CC[Se]C(=O)Cc1c(C)n(C(=O)c2ccc(Cl)cc2)c2ccc(OC)cc12`, the growth with T-47D breast was -24.3% (active); in the assay with BT-549 breast, 0.594% (active); with MDA-MB-435 melanoma, 8.15% (active); in the assay on SW-620 colon, 5.69% (active); in the assay on MCF7 breast, -4.29% (active); with HCT-116 colon it was 5.41% (active). For the same molecule, the growth in the assay with HCC-2998 colon is 4.27% (active); in the assay with KM12 colon, -27.9% (active).

For the molecule `COc1ccc(Nc2ncc(Br)c(NCCCNC(=O)c3cccs3)n2)cc1`, the growth with T-47D breast was 46.2%; in the assay on BT-549 breast it was 45.6%; in the assay on MDA-MB-435 melanoma, 59%; with SW-620 colon it was 24.7%; in the assay with MCF7 breast, 42.9%; with HCT-116 colon it was 26.2%. Besides, the values for the growth in the assay with HCC-2998 colon and in the assay on KM12 colon were 80.6% and 20.6%, respectively.

Regarding `C#CCNC(=O)[C@H](CC)[C@H]1CC[C@H](C)[C@H]([C@@H](C)[C@H](O)[C@H](C)C(=O)[C@H](CC)C2O[C@]3(C=CC(=O)[C@]4(CC[C@@](C)([C@H]5CC[C@](O)(CC)[C@H](C)O5)O4)O3)[C@H](C)C[C@@H]2C)O1` (stereo not given in full), the growth in the assay on T-47D breast is 41.9%; in the assay on BT-549 breast it was 40.9%; with MDA-MB-435 melanoma, -65.3% (active); in the assay with SW-620 colon, 30.8%; in the assay on MCF7 breast it was 24%; with HCT-116 colon, 25.9%. The growth is 85.4% with HCC-2998 colon and 23.8% with KM12 colon.

`Nc1c(C(=O)Nc2ccccc2F)sc2nc3c(cc12)CCCC3`: the growth with T-47D breast was 41.9%; in the assay on BT-549 breast, 56.8%; in the assay on MDA-MB-435 melanoma it was -7.54% (active); with SW-620 colon, 25.3%; in the assay on MCF7 breast, 18%; in the assay with HCT-116 colon, 23.7%. Besides, the growth was 57.7% with HCC-2998 colon and 27.6% in the assay on KM12 colon.

`O=C(/C=C/c1ccccc1)Nc1ncc(Cc2ccccc2Cl)s1`: the growth with T-47D breast is 21.1%; with BT-549 breast, 55.2%; in the assay with MDA-MB-435 melanoma, -44.4% (active); with SW-620 colon it was 31.4%; in the assay with MCF7 breast it was 18.9%; in the assay with HCT-116 colon it was 16%. Moreover, the figures for the growth in the assay on HCC-2998 colon and in the assay on KM12 colon were 35.4% and 14%, respectively.

On to `CN(C)Cc1ccc(O)c(C(=O)O)c1`, for which the growth in the assay on T-47D breast is 109%; in the assay on BT-549 breast, 112%; in the assay on MDA-MB-435 melanoma it was 107%; in the assay with SW-620 colon, 106%; with MCF7 breast, 107%; with HCT-116 colon, 109%. The growth in the assay with HCC-2998 colon was 109%; in the assay on KM12 colon it was 108%.
